Measured values published in PubChem BioAssay AID504834 (National Center for Advancing Translational Sciences (NCATS), 2011).
In all, about 320,000 compounds went through this assay and about 22,000 (6.9%) were called active. Inconclusive results (about 27%) are left out. Shown is part of a subset that was picked to be rich in actives. Where a call stands in place of a potency, no number is given. Values without a mark were called inactive. Calls come from the whole dose curve; as a rule, active = well fitted inhibition curve with a large enough effect; inconclusive = small, poorly fitted or top-dose-only effect, or another doubt; inactive = no such curve, though single readings can be large or run the other way.
Potency is the fitted concentration of half-maximal effect.

Test: Primary qHTS for delayed death inhibitors of the malarial parasite plastid, 96 hour incubation
Conditions: P. falciparum luciferase reporter growth; series mostly up to 28.7 µM
Method in brief: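 Parasite growth measured via integrated firefly luciferase reporter in P. falciparum. Infected erythrocytes at 2% hematocrit, 0.05% parasitemia final were treated 96 hours at 37 C under 5% CO2, and luminescence was read.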
With `CSCC[C@H](NC(=O)N1CCn2c1nc1ccccc12)C(=O)NC1CCCCC1` the Potency was “inactive”.
For `CC(=O)OCC(COC(C)=O)OC(C)=O`, the Potency was “inactive”.
With `Cc1cc(=O)oc2cc(OCCC[n+]3ccccc3)ccc12` the Potency was 4.65 µM (active).
In the case of `CC1=CC(C)(C)NC(=S)N1NC(=O)c1ccccc1Cl`, the Potency is reported as “inactive”.
For `Cc1c(Cl)cccc1NC(=O)[C@@]1(CC(=O)O)CC(/C=C/c2ccccc2)=NO1`, the Potency was “inactive”.
For `O=C(O)c1cc([N+](=O)[O-])c(Nc2cccc3ccccc23)c([N+](=O)[O-])c1`, the Potency was 3.29 µM (active).
In the case of `CCCCCCOC(=O)NCC(O)c1ccccc1` (stereo not given), the Potency is reported as “inactive”.
With `CCN(C(=O)CSc1nnnn1-c1ccccc1OC)C1CCS(=O)(=O)C1` (stereo not given) the Potency was “inactive”.
With `Cc1sc2ncn(CC(=O)NCCN(C)C)c(=O)c2c1S(=O)(=O)N1CCC(C)CC1` the Potency was “inactive”.
With `COc1cccc(CNC(=O)c2n[nH]c3ccccc23)c1` the Potency was “inactive”.
For `CC1CCCCN1C(=S)NCc1ccccc1` (stereo not given), the Potency was “inactive”.
For `COC(=O)c1c(C)oc(C)c1S(=O)(=O)Nc1ccc(C(C)C)cc1`, the Potency was “inactive”.
In the case of `O=C(O)C(c1ccccc1)N1C(=O)/C(=C\c2ccc(-c3cccc(Cl)c3)o2)SC1=S` (stereo not given), the Potency is reported as “inactive”.
With `O=C(CCNS(=O)(=O)c1ccccc1)NCCCc1ccccc1` the Potency was “inactive”.
For `COc1cccc(C(=O)NNC(=O)/C=C/c2ccccc2)c1`, the Potency was “inactive”.
In the case of `O=C(O)c1ccccc1C(=O)Nc1ccccc1[N+](=O)[O-]`, the Potency is reported as “inactive”.
For `CN(Cc1cccnc1)C(=O)c1cc(COc2ccc3ncccc3c2)on1`, the Potency was “inactive”.
With `CCCOc1ccc(NC(=O)C2CCCNC2=O)cc1` (stereo not given) the Potency was “inactive”.
With `Cc1ccc(C)c(OCCC(=O)OCC(=O)c2ccc3c(c2)NC(=O)CO3)c1` the Potency was “inactive”.
With `COc1ccc(N2CCN(C(=O)c3ccc(N4CCCCS4(=O)=O)cc3)CC2)cc1` the Potency was “inactive”.
In the case of `Cc1cnc(NC(=O)c2ccc(Cl)nc2)s1`, the Potency is reported as “inactive”.
In the case of `O=C(c1cc2cc(F)ccc2[nH]1)N1CCN(c2ccc(F)cc2)CC1`, the Potency is reported as “inactive”.
For `Cc1ccc(NC(=O)C2CCCN2S(=O)(=O)c2cccc3cccnc23)c(C)c1` (stereo not given), the Potency was “inactive”.
With `Cc1c(NC(=O)Nc2ccccc2)cccc1[N+](=O)[O-]` the Potency was “inactive”.
With `O=C(COc1coc(CN2CCN(c3ccccc3)CC2)cc1=O)Nc1ccccc1F` the Potency was “inactive”.
For `O=S(=O)(Nc1ccc2nc(N3CCOCC3)sc2c1)c1ccccc1`, the Potency was “inactive”.
For `Cc1ccc(-c2csc(-c3cc(C)on3)n2)cc1`, the Potency was “inactive”.
With `CC[C@]1([C@H]2O[C@@H]([C@@H]3O[C@](O)(CO)[C@@H](C)C[C@H]3C)C[C@H]2C)CC[C@@H]([C@]2(C)CC[C@@]3(C[C@@H](O)[C@@H](C)[C@@H]([C@H](C)[C@H](OC)[C@H](C)C(=O)O)O3)O2)O1` the Potency was 0.019 µM (active).
In the case of `CCOC(=O)c1ccc(N2C(=O)CC(N(C)Cc3ccccc3)C2=O)cc1` (stereo not given), the Potency is reported as 1.47 µM (active).
For `CCOC(=O)C1CN(S(=O)(=O)c2ccc(OC)cc2)c2cc(Cl)ccc2O1` (stereo not given), the Potency was “inactive”.
In the case of `N#Cc1cccc(NC(=O)CN2CCCCCC2)c1`, the Potency is reported as “inactive”.
In the case of `CN(CC(=O)Nc1cccc(F)c1)C(=O)C1=COCCO1`, the Potency is reported as “inactive”.
With `COC(=O)C1=C(C)NC(=O)CC1c1ccccc1OC` (stereo not given) the Potency was “inactive”.
For `O=C(CN1CCC(O)(c2cccc(C(F)(F)F)c2)CC1)NCCc1ccccc1`, the Potency was “inactive”.
For `CC(C)C(c1nnnn1C1CCCCC1)N1CCN(C(=O)c2ccco2)CC1` (stereo not given), the Potency was “inactive”.
For `O=C(Nc1ccc2c(c1)CCC2)c1cccc(S(=O)(=O)N2CCN(c3ccc(F)cc3)CC2)c1`, the Potency was 9.28 µM (active).
With `O=C(COc1ccccc1Cl)N1CCCCCCC1` the Potency was “inactive”.
With `CCOc1cc(/C=N/NC(=O)OC)ccc1OCCSc1ccc(Cl)cc1` the Potency was 10.4 µM (active).
In the case of `Cc1ccc2nc(-c3ccncc3)cc(C(=O)Nc3ccc4c(c3)OCCO4)c2c1`, the Potency is reported as “inactive”.
With `O=[N+]([O-])c1cccc(S(=O)(=O)NCc2ccccn2)c1` the Potency was “inactive”.
For `O=C(NC(C(=O)NCCN1CCOCC1)C12CC3CC(CC(C3)C1)C2)C1CCCCC1` (stereo not given), the Potency was “inactive”.
For `COc1ccc(CCNS(=O)(=O)c2ccc(F)cc2)cc1OC`, the Potency was “inactive”.
`O=C(Cc1ccc(Cl)cc1)NCc1nc(-c2ccccc2)no1` gave an activity change, negative = inhibition of -24.9% [at 1.15 µM].
With `CCc1cc(=O)oc2c(C)c(OCC(=O)NCCN3CCOCC3)ccc12` the Potency was “inactive”.
In the case of `Cn1c2c(c(=O)n(C)c1=O)C(c1cccc([N+](=O)[O-])c1)Nc1ccccc1O2` (stereo not given), the Potency is reported as “inactive”.
With `Cn1c(=O)cc(SCC(=O)N2CCCC2)c2cc(Cl)ccc21` the Potency was “inactive”.
In the case of `CCS(=O)(=O)NCCc1ccc(OC)c(OC)c1`, the Potency is reported as “inactive”.
With `CCCC(=O)N1CCC(CCC(=O)NC2CC2)CC1` the Potency was “inactive”.
For `C=CCNC(=O)COc1coc(CN2CCN(Cc3ccccc3)CC2)cc1=O`, the Potency was 13.1 µM (active).
With `COCCNC(=S)N(Cc1cccnc1)Cc1ccc(OC)c(OC)c1` the Potency was “inactive”.
In the case of `Cc1ccc(C)c(N2CCN(S(=O)(=O)c3c(C)[nH]c(C)c3C(=O)N3CCCC3)CC2)c1`, the Potency is reported as “inactive”.
In the case of `CCOC(=O)C1=C(c2ccccc2)NC(=S)NC1c1ccc(Cl)cc1` (stereo not given), the Potency is reported as “inactive”.
With `Cc1ccc(C(=O)OCC(=O)Nc2ccc(Cl)cn2)cc1S(=O)(=O)N1CCOCC1` the Potency was “inactive”.
In the case of `Cc1ccc(CNC(=O)C2CCCN2S(=O)(=O)c2ccc3c(c2)C(C)(C)C(=O)N3C)cc1` (stereo not given), the Potency is reported as 1.47 µM (active).
For `Cc1ccc2nc(SCC(=O)N3CC(C)OC(C)C3)nc(=O)n2c1` (stereo not given), the Potency was “inactive”.
In the case of `CN1CCN(CCNC(=O)Nc2ccccc2[N+](=O)[O-])CC1`, the Potency is reported as 8.28 µM (active).
In the case of `Cc1ccc(CNC(=O)Cn2c(=O)c3sccc3n(Cc3cccc([N+](=O)[O-])c3)c2=O)cc1`, the Potency is reported as 8.28 µM (active).
In the case of `Fc1ccc(-c2csc(-c3ccc(C4SCCS4)cc3)n2)cc1F`, the Potency is reported as “inactive”.
With `CCn1cc(C(=O)N2CC(C)CC(C)C2)c(=O)c2cc(S(=O)(=O)N3CCCC3)ccc21` (stereo not given) the Potency was “inactive”.
In the case of `NC(=O)CSc1nnc(NC(=O)c2ccc3ccccc3c2)s1`, the Potency is reported as “inactive”.
For `CC12CCC(=O)N1C(C(=O)Nc1ccc(F)c(F)c1F)CS2` (stereo not given), the Potency was “inactive”.
For `COc1ccc(NC(=O)CCCC2CCCCC2)c(OC)c1`, the Potency was “inactive”.
In the case of `c1ccc(C2CNCc3c2ccc2ccccc32)cc1` (stereo not given), the Potency is reported as 9.28 µM (active).
In the case of `COc1ccc(S(=O)(=O)NCC(c2ccco2)N2CCOCC2)cc1` (stereo not given), the Potency is reported as “inactive”.
In the case of `CCN(CC)S(=O)(=O)c1ccc(N2CCOCC2)c(NC(=O)C2CSC3(C)CCC(=O)N23)c1` (stereo not given), the Potency is reported as 10.4 µM (active).
